The target of test [1] is Progesterone receptor (Homo sapiens) (UniProt P06401). As to the kind of experiment: qHTS assay to identify small molecule agonists of the progesterone receptor (PR) signaling pathway (AID 1346784; calls by dose curve; note: nearly all actives have a fitted effect of over 30% in size). A digest of the protocol: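 Agonist qHTS: compounds pinned onto 3,000 PR-UAS-bla HEK 293T cells per well in charcoal-stripped serum medium, 16hr at 37C, then beta-lactamase activity measured by LiveBLAzer FRET fluorescence after 2 hours at room temperature.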
Progesterone receptor (Homo sapiens), sequence (P06401 whole entry, looked up): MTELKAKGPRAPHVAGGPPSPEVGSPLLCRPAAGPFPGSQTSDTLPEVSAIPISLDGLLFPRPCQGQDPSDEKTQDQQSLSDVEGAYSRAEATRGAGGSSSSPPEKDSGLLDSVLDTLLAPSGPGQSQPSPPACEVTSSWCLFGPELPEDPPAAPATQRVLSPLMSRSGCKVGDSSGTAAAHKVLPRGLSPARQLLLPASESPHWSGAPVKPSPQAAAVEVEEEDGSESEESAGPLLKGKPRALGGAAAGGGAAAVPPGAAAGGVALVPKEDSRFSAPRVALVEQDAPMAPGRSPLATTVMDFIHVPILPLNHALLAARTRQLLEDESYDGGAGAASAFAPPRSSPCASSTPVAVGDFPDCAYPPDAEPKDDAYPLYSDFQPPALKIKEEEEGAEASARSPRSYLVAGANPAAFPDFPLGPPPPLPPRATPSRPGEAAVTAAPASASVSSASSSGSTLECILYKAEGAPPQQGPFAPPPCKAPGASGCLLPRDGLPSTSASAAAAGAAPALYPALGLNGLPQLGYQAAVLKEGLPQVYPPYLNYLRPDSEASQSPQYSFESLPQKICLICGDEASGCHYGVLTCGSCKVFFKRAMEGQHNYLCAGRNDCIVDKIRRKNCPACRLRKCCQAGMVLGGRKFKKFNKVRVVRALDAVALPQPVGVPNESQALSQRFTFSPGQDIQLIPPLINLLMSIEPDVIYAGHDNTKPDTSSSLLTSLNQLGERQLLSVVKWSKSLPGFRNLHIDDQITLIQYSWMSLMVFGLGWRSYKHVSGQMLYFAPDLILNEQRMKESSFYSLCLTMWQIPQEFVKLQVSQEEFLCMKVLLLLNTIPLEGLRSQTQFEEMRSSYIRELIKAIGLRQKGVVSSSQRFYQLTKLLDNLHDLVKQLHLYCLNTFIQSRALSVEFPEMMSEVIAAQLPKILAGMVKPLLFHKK
For orientation: qHTS replaces the single test concentration by a dilution series.

Test [2] can be described thus: qHTS assay to identify small molecule antagonists of the progesterone receptor (PR) signaling pathway - cell viability counter screen (AID 1346798). Note: series mostly up to about 92 µM; nearly all actives have a fitted effect of over 50% in size. A digest of the protocol:
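Cytotoxicity read as CellTiter-Glo luminescence (30 min, room temperature) in the same wells as the beta-lactamase readout. HEK293T PR-UAS-bla cells in charcoal-stripped 2% FBS received compound and R5020, then 16 h at 37C, 5% CO2.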

Test [3] in a line: qHTS assay to identify small molecule antagonists of the TGF-beta/Smad signaling pathway - cell viability counter screen (AID 1346824). Note: nearly all actives have a fitted effect of over 50% in size. In a few lines:
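Cytotoxicity counter-screen run in the same wells as the beta-lactamase Smad reporter read: CellTiter-Glo luminescence after 30 min at room temperature. HEK 293T SBE-bla cells had 5 hr compound exposure at 37 C with TGF-beta1 (0.25 ng/mL stock).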

A short description of test [4]: qHTS assay to identify small molecule agonists of the TGF-beta/Smad signaling pathway - cell viability counter screen (AID 1346829). Note: top concentration of the series differs between compounds; nearly all actives have a fitted effect of over 45% in size. A digest of the protocol: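 CellTiter-Glo luminescence readout; SBE-bla HEK 293T cells, overnight plating, compound 5 hr at 37 C/5% CO2, then bla substrate 2 hr RT, then CellTiter-Glo 30 min RT.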
Test [5] can be described thus: qHTS assay to identify small molecule agonists of the TGF-beta/Smad signaling pathway (AID 1346859; active = well fitted activation curve with a large enough effect in the signal ratio in the repeat runs, not every such curve was filed as active; the % refers to the signal ratio; note: series mostly up to about 77 µM). A digest of the protocol: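 Fluorescence (ex 405 nm; em 460 and 530 nm) was read 2 h after LiveBLAzer FRET substrate at RT. The preceding compound treatment of overnight-plated SBE-bla HEK293T cells lasted 5 h at 37 C.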
Test [6] in a line: Human pregnane X receptor (PXR) small molecule agonists, qHTS cell viability counter screen (AID 1346977). Note: nearly all actives have a fitted effect of over 50% in size. A digest of the protocol: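 Same-well viability read: CellTiter-Fluor added after 23 hr compound exposure, fluorescence measured 1 hr later. Cells were PXR-Luc HepG2 seeded at 2,000/well in 5% charcoal-stripped FBS medium, rested 5 hr before dosing at 37 C.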
Test [7] can be described thus: Caspase-3/7 induction in CHO-K1 cells by small molecules, qHTS cell viability counter screen (AID 1346979). Note: nearly all actives have a fitted effect of over 35% in size. In a few lines:
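Cytotoxicity counter screen: CellTiter-Fluor added to compound-treated wild-type CHO-K1 cells at 16 h (37C, 5% CO2), fluorescence measured 1 h later; same wells as caspase-3/7 measurement.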

Test [8] is described as follows: Caspase-3/7 induction in CHO-K1 cells by small molecules, qHTS assay (AID 1346980). Note: nearly all actives have a fitted effect of over 15% in size. A digest of the protocol:
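Luminescent Caspase-Glo 3/7 read (30min, room temperature) quantified apoptosis induction. Cells were wild-type CHO-K1, treated with compound for 17hr at 37 C and 5% CO2.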

Test [9] in a line: Caspase-3/7 induction in HepG2 cells by small molecules, qHTS cell viability counter screen (AID 1346981). Note: series mostly up to about 92 µM; nearly all actives have a fitted effect of over 30% in size. A digest of the protocol: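 In this quantitative HTS counter screen, compounds delivered in DMSO were left on unmodified HepG2 cells for 16 hr at 37 C. Viability was then determined fluorometrically with CellTiter-Fluor, in parallel with caspase-3/7 induction in the same wells.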

The target in test [10] is Nuclear receptor subfamily 1 group I member 2 (Homo sapiens) (UniProt O75469). As to the kind of experiment: Human pregnane X receptor (PXR) small molecule agonists, qHTS assay (AID 1346982). Note: nearly all actives have a fitted effect of over 35% in size. A digest of the protocol:
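Reporter HepG2 cells expressing PXR-Luc are cultured in charcoal-stripped FBS (5%), treated with compounds for 24 hr at 37 C, and assayed by ONE-Glo luminescence after 30 min at room temperature.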

Test [11] has as its target Cytochrome P450 2D6 (Homo sapiens) (UniProt P10635). As to the kind of experiment: Cytochrome P450 Family 2 Subfamily D Member 6 (CYP2D6) small molecule antagonists: luciferase reporter qHTS assay (AID 1671196). For activity change, negative = inhibition: series mostly up to about 120 µM. Note: nearly all actives have a fitted effect of over 50% in size. Note: potency is the fitted concentration of half-maximal effect. In a few lines: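 Test chemicals meet CYP2D6 plus proluciferin substrate (10 min, RT); NADPH regenerating solution then drives turnover for 1 h. Detection reagent halts the reaction; luminescence measured after 20 min.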
Background: Reporter assays use an easily measured gene product as a stand-in for the process of interest.

Test [12] has as its target Cytochrome P450 2C19 (Homo sapiens) (UniProt P33261). As to the kind of experiment: Cytochrome P450 Family 2 Subfamily C Member 19 (CYP2C19) small molecule antagonists: luciferase reporter qHTS assay (AID 1671197). Note: series mostly up to about 120 µM; nearly all actives have a fitted effect of over 65% in size. A digest of the protocol:
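Enzyme-substrate mix with proluciferin substrate (P450-Glo CYP2C19 system) preincubated with compounds 10 min at room temperature; NADPH regeneration solution added, 37C for 1 h; detection reagent stops reaction, luminescence read after 20 min. Ketoconazole positive control.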

Test [13] deals with Progesterone receptor (Homo sapiens) (UniProt P06401). As to the kind of experiment: qHTS assay to identify small molecule antagonists of the progesterone receptor (PR) signaling pathway (AID 1346795; active = well fitted inhibition curve with a large enough effect in the signal ratio in the repeat runs, not every such curve was filed as active; the % refers to the signal ratio). In a few lines: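 Antagonist mode with agonist R5020 at 1 nM final and 16 hr incubation at 37C. Reporter was beta-lactamase driven by UAS in HEK293T (PR-UAS-bla), 2% charcoal-stripped serum; signal from LiveBLAzer FRET substrate, 2 hr at room temperature.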

Test [14] can be described thus: qHTS assay to identify small molecule agonists of the progesterone receptor (PR) signaling pathway - cell viability counter screen (AID 1346799; calls by dose curve; note: nearly all actives have a fitted effect of over 45% in size). In a few lines:
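Cytotoxicity measured by CellTiter-Glo luminescence (30 min, RT) in the same wells as the PR beta-lactamase agonist read. Those HEK293T cells had 16 h compound treatment at 37 C in 2% charcoal-stripped FBS medium.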

For test [15], the target named is Thyrotropin-releasing hormone receptor (Homo sapiens) (UniProt P34981). As to the kind of experiment: qHTS assay to identify small molecule antagonists of the thyrotropin-releasing hormone receptor (TRHR) signaling pathway (AID 1346877; active = well fitted inhibition curve with a large enough effect in the repeat runs, not every such curve was filed as active; note: series mostly up to about 51 µM). A digest of the protocol:
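Kinetic fluorescence (3 min, 1 s resolution) following stimulation with TRH at 1 nM final; HEK293 cells bearing human TRHR; 5 min compound preincubation at RT; concentration-response over 15 points, triplicates.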

Test [16] can be described thus: Caspase-3/7 induction in HepG2 cells by small molecules, qHTS assay (AID 1346978). Note: nearly all actives have a fitted effect of over 15% in size. In a few lines:
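Caspase-3/7 induction was measured by Caspase-Glo 3/7 luminescence (30 min, room temperature) after a 17 hr compound exposure of wild-type HepG2 cells seeded at 2,000 per well and pre-incubated 5 hr.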

In test [17] the target is Thyrotropin-releasing hormone receptor (Homo sapiens) (UniProt P34981). As to the kind of experiment: qHTS assay to identify small molecule agonists of the thyrotropin-releasing hormone receptor (TRHR) signaling pathway (AID 1346891; calls by dose curve; note: series mostly up to about 58 µM). In a few lines: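 Agonist-mode intracellular calcium readout: kinetic fluorescence over 3 min at 1 s intervals after compound addition to TRHR-HEK293 cells (18 h seeded, 2 h dye-loaded at 37 C). Fifteen concentrations, triplicates.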
Thyrotropin-releasing hormone receptor (Homo sapiens), sequence (P34981 whole entry, looked up): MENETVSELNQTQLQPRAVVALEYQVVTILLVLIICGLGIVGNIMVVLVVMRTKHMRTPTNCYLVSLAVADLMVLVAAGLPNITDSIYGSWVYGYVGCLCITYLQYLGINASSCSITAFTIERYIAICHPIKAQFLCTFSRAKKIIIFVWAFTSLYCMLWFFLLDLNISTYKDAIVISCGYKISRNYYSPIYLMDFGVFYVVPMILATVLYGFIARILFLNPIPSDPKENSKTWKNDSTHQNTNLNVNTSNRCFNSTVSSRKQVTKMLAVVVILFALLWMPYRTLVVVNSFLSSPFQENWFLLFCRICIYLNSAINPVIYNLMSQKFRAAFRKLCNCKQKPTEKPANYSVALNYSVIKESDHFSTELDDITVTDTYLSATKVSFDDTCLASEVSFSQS

Test [18] deals with Nuclear receptor subfamily 1 group I member 2 (Rattus norvegicus) (UniProt Q9R1A7). As to the kind of experiment: Rat pregnane X receptor (rPXR) activation by small molecules, qHTS assay (AID 1346983). Note: nearly all actives have a fitted effect of over 20% in size. The settings on record: rPXR luciferase reporter cells, One-Glo luminescence, 24 h; max activation: hits give high values. In a few lines:
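Luminescent readout (One-Glo luciferase, 30 min room temperature) followed 24 hr compound treatment at 37 C of rPXR cells plated 2,000 per well and preincubated 5hr; qHTS format with compounds delivered in DMSO.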

The target in test [19] is Nuclear receptor subfamily 1 group I member 2 (Homo sapiens) (UniProt O75469). As to the kind of experiment: CYP3A4 induction through human pregnane X receptor (PXR) by small molecules, qHTS assay (AID 1346984). Note: nearly all actives have a fitted effect of over 40% in size. A digest of the protocol: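 Induction measured in HepG2-based DPX-2 cells co-expressing human PXR and a CYP3A4 promoter-driven luciferase. After a 24-hour compound exposure, cells received CYP3A4 luciferin substrate at 3uM final for 3 hours, and light output was then recorded.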
Nuclear receptor subfamily 1 group I member 2 (Homo sapiens), sequence (O75469 whole entry, looked up): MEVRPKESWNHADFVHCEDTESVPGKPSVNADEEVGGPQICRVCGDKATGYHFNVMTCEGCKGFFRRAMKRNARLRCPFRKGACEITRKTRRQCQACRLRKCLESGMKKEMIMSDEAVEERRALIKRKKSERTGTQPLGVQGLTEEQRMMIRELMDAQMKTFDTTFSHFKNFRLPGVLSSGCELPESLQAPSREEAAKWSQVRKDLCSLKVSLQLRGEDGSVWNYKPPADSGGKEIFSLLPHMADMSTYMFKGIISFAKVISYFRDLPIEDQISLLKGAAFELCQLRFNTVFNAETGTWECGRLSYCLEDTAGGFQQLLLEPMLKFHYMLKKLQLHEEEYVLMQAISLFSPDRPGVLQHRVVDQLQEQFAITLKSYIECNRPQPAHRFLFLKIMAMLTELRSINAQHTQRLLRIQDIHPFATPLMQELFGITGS

For test [20] the target is unchanged. As to the kind of experiment: Human pregnane X receptor (PXR) activation by small molecules, qHTS assay (AID 1346985). Note: nearly all actives have a fitted effect of over 40% in size. In a few lines: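 DPX-2 cells (HepG2 co-transfected with a PXR response element and a CYP3A4-promoter luciferase construct) were seeded at 2,000 per well, rested 5 hr at 37C, then exposed to DMSO-dissolved compounds for 24 hr. Activation was read as luciferase luminescence.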

Values without a mark were called inactive. Results filed as inconclusive are left out. Calls of active or inactive are those of the source. Unless noted, calls come from the whole dose curve; as a rule, active = well fitted curve in the direction sought with a large enough effect in the repeat runs; inconclusive = weak or mixed curves; inactive = no such curve, though single readings can be large; an effect the other way counts as inactive or inconclusive.

This is an account of results in PubChem BioAssay (Tox21).
% is set by controls: 0 for no effect and ±100 for the full control effect.

Cytochrome P450 2C19 (Homo sapiens), sequence (P33261 whole entry, looked up): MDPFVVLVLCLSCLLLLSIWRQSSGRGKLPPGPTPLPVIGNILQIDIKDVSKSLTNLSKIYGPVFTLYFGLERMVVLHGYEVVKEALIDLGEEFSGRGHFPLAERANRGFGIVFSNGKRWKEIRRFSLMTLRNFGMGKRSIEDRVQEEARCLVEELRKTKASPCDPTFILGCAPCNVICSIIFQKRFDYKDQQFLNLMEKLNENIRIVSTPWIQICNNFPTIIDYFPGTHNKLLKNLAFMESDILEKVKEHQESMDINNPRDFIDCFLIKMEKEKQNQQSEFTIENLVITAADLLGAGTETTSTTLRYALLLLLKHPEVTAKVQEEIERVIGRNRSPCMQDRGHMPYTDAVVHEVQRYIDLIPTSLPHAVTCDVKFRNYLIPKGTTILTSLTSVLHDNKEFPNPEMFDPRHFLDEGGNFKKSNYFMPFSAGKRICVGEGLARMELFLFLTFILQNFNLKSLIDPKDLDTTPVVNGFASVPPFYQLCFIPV
Cytochrome P450 2D6 (Homo sapiens), sequence (P10635 whole entry, looked up): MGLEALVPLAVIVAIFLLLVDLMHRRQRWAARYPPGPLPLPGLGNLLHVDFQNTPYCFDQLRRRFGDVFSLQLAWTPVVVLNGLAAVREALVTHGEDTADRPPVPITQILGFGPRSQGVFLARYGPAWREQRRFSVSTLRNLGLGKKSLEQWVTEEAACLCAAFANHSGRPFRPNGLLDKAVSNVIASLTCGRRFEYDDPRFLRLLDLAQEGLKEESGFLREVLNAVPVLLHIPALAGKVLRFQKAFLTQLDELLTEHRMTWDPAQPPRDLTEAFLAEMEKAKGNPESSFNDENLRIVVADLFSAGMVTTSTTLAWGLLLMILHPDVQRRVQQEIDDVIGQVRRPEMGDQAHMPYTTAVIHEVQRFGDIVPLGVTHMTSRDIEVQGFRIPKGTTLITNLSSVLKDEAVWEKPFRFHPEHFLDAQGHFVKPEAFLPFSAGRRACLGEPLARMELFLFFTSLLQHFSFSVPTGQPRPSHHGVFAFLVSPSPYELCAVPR
Nuclear receptor subfamily 1 group I member 2 (Rattus norvegicus), sequence (Q9R1A7 whole entry, looked up): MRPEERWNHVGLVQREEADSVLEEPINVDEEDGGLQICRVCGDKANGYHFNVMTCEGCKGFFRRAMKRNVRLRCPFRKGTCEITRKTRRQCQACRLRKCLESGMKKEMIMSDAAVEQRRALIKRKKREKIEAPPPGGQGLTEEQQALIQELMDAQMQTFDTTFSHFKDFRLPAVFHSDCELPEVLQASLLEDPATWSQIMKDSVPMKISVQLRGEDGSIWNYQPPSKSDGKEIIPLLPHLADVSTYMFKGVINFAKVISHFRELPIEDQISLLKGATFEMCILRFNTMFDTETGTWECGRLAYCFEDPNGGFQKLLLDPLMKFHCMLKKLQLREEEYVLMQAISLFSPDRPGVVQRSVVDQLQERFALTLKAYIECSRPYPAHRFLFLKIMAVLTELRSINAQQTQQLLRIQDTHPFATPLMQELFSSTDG

With `[Ca+2]`, the Potency entry in test [1], in test [2], in test [6], in test [7], in test [9] and in test [10] was “inactive” in each case. Moreover, the Potency entry in test [12] is “inactive”. Besides, the outcome in [3], in test [4], in test [5] and in test [8] was inactive. Moreover, the Potency in test [11] is 35.6 µM (active).
Regarding `CC(C)C[C@@H](N)C(=O)O`, the activity change, negative = inhibition in test [13] is 12.3% [at 18.9 µM]. The activity change, negative = cytotoxicity in [2] was -9.21% [at 18.9 µM]; in test [14], -1.58% [at 19 µM]; in [4], 15.2% [at 15.8 µM]; in test [6], 28.2% [at 19 µM]; in test [7] it was -2.25% [at 19 µM]; in test [9], 1.16% [at 19 µM]. The viability change, negative = cytotoxic in [3] was -3.28% [at 15.8 µM]. For the same compound, the activation in test [5] is 0.277% [at 15.8 µM]. Moreover, the activity, negative = inhibition in test [15] is -3.99% [at 10.5 µM]. In addition, the caspase activation in test [16] is -0.781% [at 19 µM]. Besides, the caspase-3/7 activation in test [8] was -0.0944% [at 19 µM].
For `CC(=O)C1CCCCC1=O` (stereo not drawn), the Potency result in test [1], in test [2], in [17], in test [6], in test [7] and in [9] was “inactive” throughout. Further, the Potency result in test [10] is “inactive”. Also, the result in [3], in [4], in test [5], in test [15] and in [8] was inactive.
Turning to `CO[C@@]1(NC(=O)CSC[C@@H](N)C(=O)O)C(=O)N2C(C(=O)O)=C(CSc3nnnn3C)CS[C@@H]21`, the Potency result in test [13], in [2], in test [14], in test [17], in test [6] and in [7] was “inactive” throughout. Further, the Potency entry in test [9] and in test [10] was “inactive” in each case. The compound was called inactive in test [3], in test [4], in test [5], in [15], in test [16] and in test [8].
Turning to `CO/N=C(\C(=O)N[C@@H]1C(=O)N2C(C(=O)O)=C(CSc3nc(=O)c(O)nn3C)CS[C@H]12)c1csc(N)n1`, the Potency result in [1], in test [14], in [17], in test [6], in [7] and in test [9] was “inactive” in each case. Also, the Potency entry in [10], in test [19], in test [20] and in test [12] was “inactive” each time. Further, the compound was classed as inactive in test [3], in test [4], in [5], in test [15], in test [16] and in test [8]. Besides, the max activation in [18] is -3.34%.
For `O=C1NC(=O)C2CC=CCC12` (stereo not drawn), the Potency entry in test [1], in test [14], in test [6], in test [7] and in test [9] was “inactive” throughout. Further, the outcome in test [3], in test [5], in test [15] and in test [8] was inactive.
Consider `Clc1cc(Cl)cc(Cl)c1`, for which the Potency entry in test [13], in test [2], in [14], in test [6], in test [7] and in [9] was “inactive” in each case. The Potency entry in test [10] and in test [11] was “inactive” in each case. Besides, the result in [3], in test [4], in [5], in [15], in [16] and in [8] was inactive.
For the compound `CCCc1ncc(C[n+]2ccccc2C)c(N)n1`, the Potency result in [13], in test [2], in test [14], in test [17], in [6] and in test [7] was “inactive” in each case. Moreover, the Potency result in [9] and in [12] was “inactive” in each case. Also, the compound was classed as inactive in test [3], in [4], in [5], in [15] and in test [16]. Besides, the max activation in test [18] was -3.34%.
With `CC1=NN(c2cccc(S(=O)(=O)O)c2)C(=O)C1`, the Potency result in test [1], in test [17], in test [6], in test [7], in test [9] and in [10] was “inactive” in each case. In addition, the Potency result in test [11] and in test [12] was “inactive” in each case. In addition, the outcome in test [3], in test [4], in test [5], in test [15], in test [16] and in test [8] was inactive.
